The campaign covered roughly 400,000 compounds. About 13,000 (3.2%) were called active. Inconclusive results (about 18%) are left out. Only a selection was taken, and actives are over-represented in it overall. Values without a mark were called inactive. Calls come from the whole dose curve; as a rule, active = well fitted cell-killing curve with a large enough effect; inconclusive = small, poorly fitted or top-dose-only effect, or effect the other way; inactive = flat fitted curve, though single readings scatter.
Experiment: qHTS assay for MDR1-selective chemotherapeutics: Primary screen using the drug-selected MDR subline cells KB-V1; note: nearly all actives have a fitted effect of over 60% in size
Conditions: KB-V1 MDR cells viability, CellTiter-Glo, 72 h; series mostly up to 46.1 µM; activity change, negative = cytotoxicity: at the top concentration
How it was run: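 Readout: CellTiter-Glo luminescence, 10 min after addition. Cells: KB-V1 MDR subline, 72 h at 37 degrees C with compound. Analysis: corrected, normalized data fitted to concentration-effect curves.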
% is set by controls: 0 for no effect and ±100 for the full control effect; potency is the fitted concentration of half-maximal effect.

Row | SMILES | activity change, negative = cytotoxicity [%] | Potency
1 | Cc1noc(C)c1NC(=O)N(C)C[C@@H]1Oc2cc(Br)ccc2S(=O)(=O)N([C@@H](C)CO)C[C@H]1C | 12.1 | 
2 | Cc1ccc(S(=O)(=O)N(C)C)cc1NC(=O)/C=C/c1cccs1 |  | 14.6 µM (active)
3 | CC(=O)c1ccccc1NC(=O)C1CC(=O)N(c2ccc3c(c2)OCCO3)C1 (stereo not given) |  | 16.4 µM (active)
4 | Fc1ccc2[nH]c3c(N4CCN(Cc5ccc6c(c5)OCO6)CC4)ncnc3c2c1 |  | 9.2 µM (active)
5 | Cc1ccc(NC(=O)CSc2nc(CSc3ccc(C)cc3)cc(=O)[nH]2)cc1 | -17.7 | 
6 | O=C1C(Sc2cccc(F)c2)=C[C@@]2(O)CC[C@@H](O)[C@]1(Sc1cccc(F)c1)[C@H]2O | -13.7 | 
7 | Cc1ccc([C@H]2N[C@]3(CCCN(Cc4ccccc4)C3=O)[C@H]3C(=O)N(Cc4ccccc4)C(=O)[C@@H]23)cc1 | 0 | 
8 | Cc1ccc(C(=O)NC2CCN(C(=O)N3CCOCC3)CC2)cc1 | 7.22 | 
9 | CCC(C)CN1C(=O)CN(S(C)(=O)=O)CC1(C)C(=O)Nc1ccc2c(c1)OCCO2 (stereo not given) | -11.8 | 
10 | CCc1nc2c(OCC(=O)C(C)(C)C)cccn2c1N(C)C(=O)c1ccccc1F | -2.89 | 
11 | Cc1ccc(S(=O)(=O)Oc2ccc(/C=N/NC(=O)c3ccncc3)cc2)cc1 | -2.26 | 
12 | COc1ccc(-c2csc(-c3c(N)c(C(=O)c4ccc(OC)c(OC)c4)n4ccccc34)n2)cc1 | 10.1 | 
13 | COc1ccc(C(=O)NCc2nnc(SCCOc3ccccc3)n2C)cc1 | -6.27 | 
14 | COc1ccc(-c2ccc(C(=O)NC(C)C)c3occc23)c(C)c1 | -4 | 
15 | CCOc1ccc(-c2cc3nc(C4CCN(C(=O)OC(C)(C)C)CC4)c(C(=O)Nc4cccc(CC)c4)cn3n2)cc1 | 11.3 | 
16 | Cc1cc(F)ccc1NS(=O)(=O)c1ccc(-n2cccn2)cc1 | -19.7 | 
17 | Cc1cc(NC(=O)CSc2nnnn2-c2ccc(F)cc2)no1 | 16.9 | 
18 | O=C(Cc1cccs1)N1CCCC(c2nc(-c3ccc(S(=O)(=O)N4CCCC4)cc3)no2)C1 (stereo not given) |  | 20.6 µM (active)
19 | COc1cccc(C(=O)NC(=O)Nc2ccc(-c3cc(C(F)(F)F)nn3-c3ccccc3)cc2)c1 | 9.8 | 
20 | Cc1ccc(Sc2ccc(NC(=O)c3ccc(F)cc3)cc2C#N)cc1 | 0 | 
21 | Cc1cc(C)cc(NC(=O)CCS(=O)(=O)c2cc3c4c(c2)CCN4C(=O)CC3)c1 | 0 | 
22 | CC1(C(=O)NS(=O)(=O)c2cccc(OC(F)F)c2)CCN1C(=O)C1CC1 (stereo not given) | -4.92 | 
23 | CCCCNC(=O)c1ccccc1NC(=O)c1ccccc1N(C)S(C)(=O)=O |  | 23.1 µM (active)
24 | Cc1ccc(C(C(=O)NC2CCCCC2)N(C(=O)c2csnn2)C2CC2)o1 (stereo not given) | -1.13 | 
25 | S=C(NCC1COc2ccccc2O1)Nc1ccc(Br)cc1 (stereo not given) |  | 23.1 µM (active)

Row | SMILES | activity change, negative = cytotoxicity [%] | Potency
26 | COc1cc(C(=O)N(Cc2ccc(N(C)C)cc2)C2CCS(=O)(=O)C2)cc(OC)c1OC (stereo not given) | 11.3 | 
27 | O=C(NCCN1CCOCC1)c1ccc2c(c1)N(Cc1cccc(Cl)c1)C(=O)c1ccccc1S2(=O)=O | 29.9 | 
28 | COc1ccc(S(=O)(=O)N2CCN(CC(=O)N3CCNC3=O)CC2)cc1OC | 0 | 
29 | Clc1cccc(Cc2c(-c3cccc(Cl)c3)nc3ccc(Cl)cn23)c1 | 12 | 
30 | CCCC(=O)Nc1ccc2oc(-c3ccc(O)c(Br)c3)nc2c1 | 0 | 
31 | O=C(/C=C\c1ccc2c(c1)OCO2)NC1(C(=O)Nc2ccc3c(c2)OCCO3)CCCCC1 | 0.694 | 
32 | CCOc1ccccc1NC(=O)C1CCCN(C(=O)Nc2ccccc2)C1 (stereo not given) | -19.8 | 
33 | O=C1CC[C@@H](C(=O)N2CSC[C@@H]2C(=O)Nc2ccc(C(F)(F)F)cc2)N1 | -0.952 | 
34 | O=C(NCc1ccccn1)C1CCN(S(=O)(=O)c2ccc(Br)cc2)CC1 | 5.38 | 
35 | CCCc1ccc(OCC(=O)NNC(=S)NC(=O)c2ccco2)cc1 | -7.59 | 
36 | CC1C(=O)N(Cc2cn(CC3CCCCC3)nn2)CCS(=O)(=O)N1Cc1ccc(-c2cccc(N(C)C)c2)cc1 (stereo not given) | 2.2 | 
37 | COc1ccc(-c2noc(CSc3nc(C)cc(=O)[nH]3)n2)cc1OC | 0 | 
38 | CCN(CC(=O)Nc1ccc(NC(C)=O)cc1)C(=O)C1CC(=O)N(c2ccc3c(c2)OCCO3)C1 (stereo not given) | 24.5 | 
39 | COc1cccc(C(O)c2ncc(-c3ccc4ccccc4c3)[nH]2)c1 (stereo not given) | -14.9 | 
40 | O=c1[nH]c(CCl)nc2cc(-c3ccc(Cl)cc3)sc12 |  | 16.4 µM (active)
41 | Nc1ncnc2c1ncn2[C@@H]1O[C@H](CNC(=O)[C@H](N)Cc2cccnc2)[C@@H](O)[C@H]1O | 6.11 | 
42 | COc1ccc(-c2nc(CN3CCC(C(=O)NCc4ccccc4)CC3)c(C)o2)cc1OC | 31.3 | 
43 | CC(=O)c1cccc(-c2cnc3c(NC=O)cc(-c4ccc(N(C)C)cc4)cn23)c1 |  | 18.4 µM (active)
44 | CCCCC12CN3CC(C)(CN(C1)C3c1ccc(O)c(OC)c1)C2=O (stereo not given) | -1.76 | 
45 | CC1(C(=O)NS(=O)(=O)c2ccccc2)CCN1C(=O)C1CCCCC1 (stereo not given) | 3.98 | 
46 | Oc1ccc(Br)cc1/C=N/Nc1ccccn1 | 0.606 | 
47 | O=C(NCc1cccnc1)c1cc(C2CCCN(C(=O)C3CCCCC3)C2)on1 (stereo not given) | 3.13 | 
48 | Clc1ccc2nc(-c3ccccc3)nc(C(Cl)Cl)c2c1 |  | 3.66 µM (active)
49 | Cc1cc(C)cc(-n2c(SCC(=O)NCC3CCCO3)nc3c([nH]c4ccccc43)c2=O)c1 (stereo not given) | 3.92 | 
50 | Cc1ccc(Cl)cc1N1CCN(C(=O)C2CCC(CNS(=O)(=O)c3cccs3)CC2)CC1 (stereo not given) |  | 10.3 µM (active)

Row | SMILES | activity change, negative = cytotoxicity [%] | Potency
51 | COc1ccc(CNC(=O)c2cc3c(-c4ccccc4F)nn(C)c3s2)c(OC)c1 | -2.11 | 
52 | Cc1nc(NC(=O)CN(C)S(=O)(=O)c2ccc(Cl)cc2)sc1C |  | 14.6 µM (active)
53 | CN(c1ccccc1)c1nc(N)c([N+](=O)[O-])c(NCc2ccco2)n1 |  | 20.6 µM (active)
54 | CCN(CC)C(=O)C1CCCN(Cc2cccc(Cl)c2)C1 (stereo not given) | -18.5 | 
55 | Cc1cc2c(=O)n(C)c(SCC(=O)c3cc4ccccc4o3)nc2s1 | 0 | 
56 | CC1CCCN(CCOCCOc2ccccc2-c2ccccc2)C1 (stereo not given) |  | 20.6 µM (active)
57 | COc1ccc(-n2c(=O)c3ccccc3n(Cc3ccccc3Cl)c2=O)cc1 | 29.4 | 
58 | CC(C)c1ccc(CC(=O)N2CCC2(C)C(=O)NS(=O)(=O)c2ccc(C(C)(C)C)cc2)cc1 (stereo not given) | 5.43 | 
59 | CC(C)CC1C(=O)N(Cc2cn(Cc3ccco3)nn2)CCS(=O)(=O)N1Cc1ccc(-c2ccc(Cl)c(Cl)c2)cc1 (stereo not given) | 1.12 | 
60 | CCc1nc(N2CCN(C(C)=O)CC2)c2c3c(sc2n1)CCCC3 | 0.835 | 
61 | O=C(c1cc(-c2ccc(Cl)cc2)on1)N1CCN(c2ccccc2)CC1 | -1.64 | 
62 | Cc1nn(-c2ccccc2)c(-n2cccc2)c1C(=O)O | 0.327 | 
63 | CCCNC(=O)C1(C)CCCN(C(=O)c2cccc(OC(C)=O)c2C)C1 (stereo not given) | 3.99 | 
64 | CCCS(=O)(=O)NC(=O)C1(C)CCN(C(=O)c2sccc2C)C1 (stereo not given) | 2.03 | 
65 | COc1ccc(N(CC(=O)N2CCCCCC2)S(=O)(=O)c2ccccc2)cc1 | -14.8 | 
66 | CCCCN(C)S(=O)(=O)c1ccc(C(=O)Nc2sc3c(c2C(N)=O)CC(C)(C)NC3(C)C)cc1 | 0 | 
67 | O=C(CSc1ncc(-c2ccccc2)[nH]1)Nc1ccc(F)cc1F | -13.2 | 
68 | O=C(CCc1nc2sc3c(c2c(=O)[nH]1)CCCC3)NCC(=O)Nc1ccccc1Br | -26.1 | 
69 | O=c1cc(N2CCCCC2)c(-c2ccccc2)nn1Cc1cccc(F)c1 | -29.3 | 
70 | O=C(Nc1ccc(F)cc1F)c1cnn(-c2ccc(F)cc2)c1-n1cccc1 | -13.2 | 
71 | O=[N+]([O-])c1ccc(N2CCSCC2)cc1O | 0 | 
72 | CC(NC(=O)c1ccc(N2CCNCC2)c([N+](=O)[O-])c1)C12CC3CC(CC(C3)C1)C2 (stereo not given) | -12.3 | 
73 | O=C(c1ccc(Oc2ccc(Cl)cc2)c([N+](=O)[O-])c1)N1CCCC1 | -2.56 | 
74 | COc1ccc(COC[C@H](CC(C)C)N2CCN(C(=O)c3cccc(C(F)(F)F)c3)CCC2=O)cc1 | -8.45 | 
75 | CN(C)c1ccnc(Nc2ccc(F)cc2)c1C#N | 4.23 | 

Row | SMILES | activity change, negative = cytotoxicity [%] | Potency
76 | COc1cc(C(C)=O)ccc1OC(C)C(=O)Nc1ccc(S(=O)(=O)N2CCCC2)cc1 (stereo not given) | 0 | 
77 | CC(C)CC(COCc1ccc(Cl)cc1)N1CCN(C(=O)c2ccc(C(F)(F)F)cc2)CCC1=O (stereo not given) |  | 20.6 µM (active)
78 | CCNC(=O)C1(C)CCCN1C(=O)c1ccc(N(C)C)cc1 (stereo not given) | 5.84 | 
79 | COc1cc(N=Cc2c(O)[nH]c3ccccc23)cc(OC)c1OC |  | 4.11 µM (active)
80 | OC[C@@H]1CN(Cc2ccc(-c3ccccc3)cc2)C[C@H](n2cnc3c(NC4CCCC4)ncnc32)O1 | -23.1 | 
81 | CCOC(=O)Cn1c(SC)nc2sc3c(c2c1=O)CC(C)(C)OC3 | 0 | 
82 | Cn1nc(N)c2ncc(C(Cl)(Cl)Cl)nc21 | 16.9 | 
83 | CC(=O)c1c(N2CCN(c3ccc(F)cc3)CC2)nc(=S)n(-c2ccccc2)c1C | -5.35 | 
84 | CC1=C(C(=O)N(C(C)C)C(C)C)CC(CC(=O)NCC2CCCCC2)C(=O)N1Cc1ccccc1 (stereo not given) | -6.01 | 
85 | CC(=O)/C(=N\Nc1ccc(Cl)cc1Cl)Sc1cccc2cccnc12 |  | 18.4 µM (active)
86 | O=C(NCC1CCCO1)c1cc2c([nH]c3ccccc32)c(-c2ccc(F)cc2)n1 (stereo not given) |  | 11.6 µM (active)
87 | Cc1nc(/N=C(\N)NC(=O)NC2CCCCC2)nc2ccccc12 |  | 5.17 µM (active)
88 | CCOc1cc(/C=N/NC(=O)c2ccncc2)cc(Br)c1O | 23.2 | 
89 | O=C(COc1cc(Cl)c(Cl)cc1Cl)NC(=O)NC1CCCC1 | -5.05 | 
90 | CN1CCN(S(=O)(=O)c2ccc(NC(=O)c3ccco3)cc2)CC1 | 12.3 | 
91 | Cc1cccc(-c2nnc(SC(C)C(=O)Nc3ccccc3)n2C)c1 (stereo not given) | 0 | 
92 | O=C1O/C(=C\c2ccc(O)cc2)C(O)=C1c1ccc(O)cc1 | -8.38 | 
93 | CCCCN(C=O)c1c(CC)nc2c(OCCC3CCCCC3)cccn12 | -22.3 | 
94 | COc1ccccc1-c1n[nH]nc1C1=CC(=O)CC(C)(C)C1 | 9.54 | 
95 | Cc1c(Cl)cnc(NC(=O)COC(=O)c2ccc(S(=O)(=O)NCc3ccco3)cc2)c1Cl | -7.05 | 
96 | O=C(NC1CCCCCC1)C1CCN(C(=O)c2ccc(Cl)cc2)CC1 |  | 14.6 µM (active)
97 | Cc1ccc(C(O)c2ncc(-c3ccccc3F)[nH]2)cc1F (stereo not given) | 3.69 | 
98 | N#CC1(Nc2ccc3c4c(cccc24)CC3)CCCCC1 | 10.3 | 
99 | CO[C@H]1O[C@@H]2O[C@@]3(C)CC[C@@H]4[C@@H](C)CC[C@@H]([C@H]1C)[C@@]24OO3 | 15.3 | 
100 | CCOC(=O)N1CCN(C(c2ccnc3ccccc23)c2nnnn2-c2c(C)cccc2C)CC1 (stereo not given) | -13.6 | 

From PubChem BioAssay AID1347076 (National Center for Advancing Translational Sciences (NCATS), 2019)
